Test [1] has as its target Caspase-1 (Homo sapiens) (UniProt P29466). Description: NVS_ENZ_hCASP1: NovaScreen (NVS) Enzymatic Assay for human Caspase 1 (CASP1) (AID 2283132). Summed up: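 Compounds were first tested in duplicate at 25 uM, with follow-up concentration series up to 50 uM. The bacterially expressed enzyme was read by fluorescence at 1 h post-dosing. Signal loss versus DMSO baseline indicates reduced enzyme activity.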

Test [2] concerns the target human Caspase 2 (CASP2), CASP2 (gene 835) (UniProt P42575). The test can be described thus: NVS_ENZ_hCASP2: NovaScreen (NVS) Enzymatic Assay for human Caspase 2 (CASP2) (AID 2283135). A digest of the protocol:
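Single-point duplicate testing at 25 uM preceded concentration series topping at 50 uM. Activity of the recombinant E. coli-derived protease was followed by fluorescent substrate cleavage 1 h post-dosing, relative to DMSO.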

Test [3] deals with human Acid Phosphatase 1 (ACP1), ACP1 (gene 52) (UniProt P24666). Description: NVS_ENZ_hACP1: NovaScreen (NVS) Enzymatic Assay for human Acid Phosphatase 1 (ACP1) (AID 2283136). A digest of the protocol: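 Cell-free fluorescence read-out of phosphatase activity, substrate and product separated by mobility shift, taken 1.5 h after compound addition; protein produced in Sf9. Single 25 uM duplicate screen, followed by concentration series for actives, scored as signal loss relative to DMSO.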

The target of test [4] is human Caspase 5 (CASP5), CASP5 (gene 838) (UniProt P51878). Description: NVS_ENZ_hCASP5: NovaScreen (NVS) Enzymatic Assay for human Caspase 5 (CASP5) (AID 2283137). A digest of the protocol: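 Chemicals were first tested in duplicate at 25 uM against recombinant caspase 5 from E. coli. Activity was read by fluorescence intensity 2 hours after dosing. Those passing a preset inhibition threshold were retested in singleton concentration-response up to 50 uM.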

In test [5] the target is human AKT serine/threonine Kinase 1 (AKT1), AKT1 (gene 207) (UniProt P31749). Description: NVS_ENZ_hAKT1: NovaScreen (NVS) Enzymatic Assay for human AKT serine/threonine Kinase 1 (AKT1) (AID 2283138). A digest of the protocol:
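Compounds were first tested in duplicate at 25 uM, and those passing a threshold such as 30% inhibition were run in concentration-response to a maximum of 50 uM. Enzyme activity was measured after 1 h by fluorescence following substrate/product mobility-shift separation.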

The target of test [6] is human Beta-secretase (BACE), BACE1 (gene 23621) (UniProt P56817). The test can be described thus: NVS_ENZ_hBACE: NovaScreen (NVS) Enzymatic Assay for human Beta-secretase (BACE) (AID 2283140).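 Note: hits are inhibitors that reduce fluorescent substrate signal versus DMSO.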 Summed up:
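Fluorescence intensity read-out of protease activity defines this endpoint; signal loss relative to DMSO baseline marks inhibition. Recombinant enzyme from SF9 cells, cell-free format, 1 h exposure. Single-concentration duplicate screen (25 uM) precedes concentration-series follow-up.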

Test [7] addresses human Aurora Kinase A - serine/threonine-protein Kinase 6 (AurA), AURKA (gene 6790) (UniProt O14965). Description: NVS_ENZ_hAurA: NovaScreen (NVS) Enzymatic Assay for human Aurora Kinase A - serine/threonine-protein Kinase 6 (AurA) (AID 2283142). Summed up:
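Recombinant human AurA activity read by fluorescence after mobility-shift separation of product from substrate; 1 hour incubation. Chemicals first run in duplicate at 25 uM, then concentration series to 50 uM if over threshold; fitted relative to DMSO.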

Test [8] addresses human Caspase 4 (CASP4), CASP4 (gene 837) (UniProt P49662). Description: NVS_ENZ_hCASP4: NovaScreen (NVS) Enzymatic Assay for human Caspase 4 (CASP4) (AID 2283143). Summed up:
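Compounds were first tested in duplicate at 25 uM, and hits were titrated singly to a 50 uM maximum. Recombinant protease from E. coli was read by fluorescence 2 h post-dose, and activity loss was fitted against the DMSO baseline.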

Test [9] addresses human Caspase 8 (CASP8), CASP8 (gene 841) (UniProt Q14790). Description: NVS_ENZ_hCASP8: NovaScreen (NVS) Enzymatic Assay for human Caspase 8 (CASP8) (AID 2283146). A digest of the protocol:
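The primary screen tested compounds in duplicate at a single 25 uM concentration, with actives followed up in concentration series. Activity of recombinant (E. coli) protease was measured by fluorescence 1 h post-dose, as signal loss against DMSO.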

Test [10] deals with human Dual Specificity Protein Phosphatase 3 (DUSP3), DUSP3 (gene 1845) (UniProt P51452). The test can be described thus: NVS_ENZ_hDUSP3: NovaScreen (NVS) Enzymatic Assay for human Dual Specificity Protein Phosphatase 3 (DUSP3) (AID 2283152).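 Note: phosphatase activity of recombinant human DUSP3 on a fluorogenic substrate without cells.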 A digest of the protocol:
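Cell-free fluorescence-intensity enzyme activity assay with recombinant protein and substrate; loss of signal fitted relative to DMSO baseline. Primary screen in duplicate at 25 uM, actives then run in concentration series; measured 0 h after dosing.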

The target of test [11] is human Caspase 10 (CASP10), CASP10 (gene 843) (UniProt Q92851). The test can be described thus: NVS_ENZ_hCASP10: NovaScreen (NVS) Enzymatic Assay for human Caspase 10 (CASP10) (AID 2283133). A digest of the protocol:
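Fluorescence-intensity enzyme read-out of E. coli-expressed CASP10 activity, 1 h after compound. Single-point duplicates at 25 uM preceded concentration-response testing (top 50 uM) of hits; inhibition expressed as signal loss versus DMSO.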

The target of test [12] is human AKT serine/threonine Kinase 2 (AKT2), AKT2 (gene 208) (UniProt P31751). The test can be described thus: NVS_ENZ_hAKT2: NovaScreen (NVS) Enzymatic Assay for human AKT serine/threonine Kinase 2 (AKT2) (AID 2283141). Summed up: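 Cell-free fluorescence/electrophoretic mobility shift readout of recombinant human AKT2 activity, 1 h after chemical dosing. Duplicate primary screen at 25 uM, then singleton concentration-response up to 50 uM; loss of signal versus DMSO baseline.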

For test [13], the target named is human Casein Kinase 2- alpha 2 beta 2 (CK2a2b2), CSNK2A1 (gene 1457) (UniProt P68400). Description: NVS_ENZ_hCK2a2b2: NovaScreen (NVS) Enzymatic Assay for human Casein Kinase 2- alpha 2 beta 2 (CK2a2b2) (AID 2283147). A digest of the protocol:
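Compounds were first screened in duplicate at 25 uM, and those passing the threshold were re-tested in concentration series up to a 50 uM maximum. Kinase activity of recombinant human CK2 α2β2 was measured 1 h after dosing by fluorescent substrate/product mobility-shift separation.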

For test [14], the target named is CDK2 (gene 1017) (UniProt P24941). The test can be described thus: NVS_ENZ_hCDK2: NovaScreen (NVS) Enzymatic Assay for human Cyclin-Cependent Kinase 2 (CDK2) (AID 2283144). Summed up:
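Compounds screened in duplicate at 25 uM, then in singleton concentration-response to a maximum of 50 uM, against recombinant CDK2; kinase activity read 1 hr after dosing by fluorescence with mobility-shift separation of substrate and product.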

In test [15] the target is human Colony Stimulating Factor 1 Receptor (CSF1R), CSF1R (gene 1436) (UniProt P07333). Description: NVS_ENZ_hCSF1R: NovaScreen (NVS) Enzymatic Assay for human Colony Stimulating Factor 1 Receptor (CSF1R) (AID 2283150). A digest of the protocol:
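Compounds screened in duplicate at 25 uM, then concentration-response (top 50 uM) for those passing threshold such as 30% inhibition; recombinant CSF1R activity measured 1 h post-dosing via fluorescent substrate/product mobility-shift separation, loss of signal versus DMSO.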

In test [16] the target is Caspase-3 (Homo sapiens) (UniProt P42574). Description: NVS_ENZ_hCASP3: NovaScreen (NVS) Enzymatic Assay for human Caspase 3 (CASP3) (AID 2283139). A digest of the protocol: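 Single-concentration screening at 25 uM in duplicate, with concentration-response follow-up to a 50 uM maximum for chemicals passing the threshold. Caspase-3 (human, E. coli-expressed) activity was read as substrate fluorescence after 1 h, with loss of signal relative to DMSO.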

Test [17] addresses human AMP-activated Protein Kinase, alpha 1 (AMPKa1), PRKAA1 (gene 5562) (UniProt Q13131). Description: NVS_ENZ_hAMPKa1: NovaScreen (NVS) Enzymatic Assay for human AMP-activated Protein Kinase, alpha 1 (AMPKa1) (AID 2283130). Summed up:
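Compounds were screened in duplicate at 25 uM, and those reaching ~30% inhibition were titrated up to 50 uM. The enzyme was recombinant human AMPKα1, and kinase turnover was read by fluorescence/mobility shift 1 h post-dosing as loss of signal versus DMSO.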

“And” between values parts separate entries of the source, which are not always exact repeats. Identical values can stand only once. Records with an inconclusive call do not appear. The source holds several records for some structures; these can differ, active in one and inactive in another. The source made the active and inactive calls. Rule for the calls: active = hit-call score of the fitted dose curve at least 0.9, where 1 is the maximum; inconclusive = response in the unintended direction; inactive = score below 0.9.

Chain of Caspase-3 (Homo sapiens) (P42574 whole entry, looked up): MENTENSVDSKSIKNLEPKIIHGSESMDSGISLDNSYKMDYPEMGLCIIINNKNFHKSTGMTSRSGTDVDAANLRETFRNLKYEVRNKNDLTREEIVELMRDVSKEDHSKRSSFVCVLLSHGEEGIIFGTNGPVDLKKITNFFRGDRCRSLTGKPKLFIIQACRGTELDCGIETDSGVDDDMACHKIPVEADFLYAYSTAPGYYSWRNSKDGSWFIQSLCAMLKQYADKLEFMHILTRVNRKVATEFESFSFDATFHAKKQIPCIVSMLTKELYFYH
Chain of human Caspase 5 (CASP5), CASP5 (gene 838) (P51878 whole entry, looked up): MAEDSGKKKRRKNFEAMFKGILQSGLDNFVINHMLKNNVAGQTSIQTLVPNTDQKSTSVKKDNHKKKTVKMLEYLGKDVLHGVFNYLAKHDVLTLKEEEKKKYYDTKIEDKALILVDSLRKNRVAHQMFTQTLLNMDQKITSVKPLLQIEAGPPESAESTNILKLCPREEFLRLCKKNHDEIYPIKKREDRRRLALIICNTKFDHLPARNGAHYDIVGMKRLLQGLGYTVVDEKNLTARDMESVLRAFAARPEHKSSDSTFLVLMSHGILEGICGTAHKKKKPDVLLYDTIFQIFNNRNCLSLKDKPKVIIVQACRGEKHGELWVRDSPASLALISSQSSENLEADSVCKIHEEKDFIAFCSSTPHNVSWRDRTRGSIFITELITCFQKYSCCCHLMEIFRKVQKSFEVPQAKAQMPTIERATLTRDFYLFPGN
Chain of human Dual Specificity Protein Phosphatase 3 (DUSP3), DUSP3 (gene 1845) (P51452 whole entry, looked up): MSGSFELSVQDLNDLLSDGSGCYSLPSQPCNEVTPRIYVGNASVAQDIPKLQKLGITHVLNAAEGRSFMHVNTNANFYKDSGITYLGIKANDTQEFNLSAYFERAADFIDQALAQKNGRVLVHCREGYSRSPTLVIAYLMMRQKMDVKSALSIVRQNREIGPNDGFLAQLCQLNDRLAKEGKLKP
Chain of human Beta-secretase (BACE), BACE1 (gene 23621) (P56817 whole entry, looked up): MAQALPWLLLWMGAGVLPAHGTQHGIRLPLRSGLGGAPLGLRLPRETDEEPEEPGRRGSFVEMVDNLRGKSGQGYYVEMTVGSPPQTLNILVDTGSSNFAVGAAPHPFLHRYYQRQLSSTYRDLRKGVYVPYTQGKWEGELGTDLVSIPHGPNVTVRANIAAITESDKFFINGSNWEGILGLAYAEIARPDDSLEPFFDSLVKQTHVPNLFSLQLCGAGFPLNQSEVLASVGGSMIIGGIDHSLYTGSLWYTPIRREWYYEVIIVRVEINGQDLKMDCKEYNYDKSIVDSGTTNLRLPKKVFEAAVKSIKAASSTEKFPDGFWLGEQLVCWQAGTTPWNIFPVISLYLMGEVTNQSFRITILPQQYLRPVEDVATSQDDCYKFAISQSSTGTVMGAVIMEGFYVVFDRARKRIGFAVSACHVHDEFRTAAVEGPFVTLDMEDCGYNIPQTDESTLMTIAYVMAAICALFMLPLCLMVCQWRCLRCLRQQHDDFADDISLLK
Chain of human Caspase 8 (CASP8), CASP8 (gene 841) (Q14790 whole entry, looked up): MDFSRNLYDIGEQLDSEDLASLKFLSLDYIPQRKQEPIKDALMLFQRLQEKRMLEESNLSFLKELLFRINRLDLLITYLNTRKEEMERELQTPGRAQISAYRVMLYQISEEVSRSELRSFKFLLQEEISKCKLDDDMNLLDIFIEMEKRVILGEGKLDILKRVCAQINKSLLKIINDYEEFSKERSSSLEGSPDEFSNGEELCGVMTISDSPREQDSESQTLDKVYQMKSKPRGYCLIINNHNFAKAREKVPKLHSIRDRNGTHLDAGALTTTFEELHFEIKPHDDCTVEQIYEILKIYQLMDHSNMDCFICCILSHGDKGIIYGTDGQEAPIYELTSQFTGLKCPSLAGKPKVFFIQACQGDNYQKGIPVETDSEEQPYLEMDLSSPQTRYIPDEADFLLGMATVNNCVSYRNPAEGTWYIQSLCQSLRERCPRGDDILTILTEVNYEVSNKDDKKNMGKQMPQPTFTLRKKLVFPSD
Chain of Caspase-1 (Homo sapiens) (P29466 whole entry, looked up): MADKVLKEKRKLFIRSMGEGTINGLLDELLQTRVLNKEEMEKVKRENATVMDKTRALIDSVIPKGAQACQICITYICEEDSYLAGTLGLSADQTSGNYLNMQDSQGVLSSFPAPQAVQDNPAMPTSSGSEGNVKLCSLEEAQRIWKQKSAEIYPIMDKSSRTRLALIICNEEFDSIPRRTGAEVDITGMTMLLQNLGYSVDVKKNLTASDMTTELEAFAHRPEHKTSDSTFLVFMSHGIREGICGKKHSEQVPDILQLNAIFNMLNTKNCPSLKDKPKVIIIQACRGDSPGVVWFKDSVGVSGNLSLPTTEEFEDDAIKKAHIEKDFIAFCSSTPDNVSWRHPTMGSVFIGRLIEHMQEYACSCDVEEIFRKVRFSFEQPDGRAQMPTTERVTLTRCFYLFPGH
Chain of human Caspase 2 (CASP2), CASP2 (gene 835) (P42575 whole entry, looked up): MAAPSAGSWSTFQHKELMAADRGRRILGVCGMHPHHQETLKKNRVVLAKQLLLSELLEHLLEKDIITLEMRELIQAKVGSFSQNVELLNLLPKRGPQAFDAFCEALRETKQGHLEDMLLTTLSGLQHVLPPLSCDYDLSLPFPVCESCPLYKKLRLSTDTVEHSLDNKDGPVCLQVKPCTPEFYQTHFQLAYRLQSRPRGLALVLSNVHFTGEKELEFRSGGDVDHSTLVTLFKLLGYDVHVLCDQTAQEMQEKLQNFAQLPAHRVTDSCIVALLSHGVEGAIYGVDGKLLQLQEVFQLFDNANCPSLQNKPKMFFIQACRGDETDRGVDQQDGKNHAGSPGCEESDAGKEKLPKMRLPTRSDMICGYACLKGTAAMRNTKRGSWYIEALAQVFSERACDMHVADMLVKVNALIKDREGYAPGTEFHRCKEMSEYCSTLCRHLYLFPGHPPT
Chain of human Aurora Kinase A - serine/threonine-protein Kinase 6 (AurA), AURKA (gene 6790) (O14965 whole entry, looked up): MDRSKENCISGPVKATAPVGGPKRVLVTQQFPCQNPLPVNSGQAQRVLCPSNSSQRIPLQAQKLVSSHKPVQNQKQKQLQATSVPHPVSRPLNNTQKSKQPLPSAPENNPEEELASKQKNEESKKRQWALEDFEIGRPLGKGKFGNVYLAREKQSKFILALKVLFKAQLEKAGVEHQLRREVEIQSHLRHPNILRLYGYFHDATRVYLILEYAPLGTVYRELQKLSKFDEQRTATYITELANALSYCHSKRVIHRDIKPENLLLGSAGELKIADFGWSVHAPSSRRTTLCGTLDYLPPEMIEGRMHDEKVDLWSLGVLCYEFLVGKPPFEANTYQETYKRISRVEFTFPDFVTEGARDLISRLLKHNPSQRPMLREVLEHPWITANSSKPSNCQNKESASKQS
Chain of human Casein Kinase 2- alpha 2 beta 2 (CK2a2b2), CSNK2A1 (gene 1457) (P68400 whole entry, looked up): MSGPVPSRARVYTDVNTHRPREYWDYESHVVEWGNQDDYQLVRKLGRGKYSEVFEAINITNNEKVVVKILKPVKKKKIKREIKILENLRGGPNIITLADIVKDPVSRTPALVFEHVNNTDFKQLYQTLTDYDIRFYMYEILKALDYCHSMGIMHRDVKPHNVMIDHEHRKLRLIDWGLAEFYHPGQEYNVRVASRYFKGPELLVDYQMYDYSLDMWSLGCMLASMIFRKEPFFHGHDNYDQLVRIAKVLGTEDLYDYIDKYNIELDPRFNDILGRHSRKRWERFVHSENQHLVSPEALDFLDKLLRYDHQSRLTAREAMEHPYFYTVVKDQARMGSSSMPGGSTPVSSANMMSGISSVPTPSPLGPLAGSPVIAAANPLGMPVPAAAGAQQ
Chain of human AKT serine/threonine Kinase 2 (AKT2), AKT2 (gene 208) (P31751 whole entry, looked up): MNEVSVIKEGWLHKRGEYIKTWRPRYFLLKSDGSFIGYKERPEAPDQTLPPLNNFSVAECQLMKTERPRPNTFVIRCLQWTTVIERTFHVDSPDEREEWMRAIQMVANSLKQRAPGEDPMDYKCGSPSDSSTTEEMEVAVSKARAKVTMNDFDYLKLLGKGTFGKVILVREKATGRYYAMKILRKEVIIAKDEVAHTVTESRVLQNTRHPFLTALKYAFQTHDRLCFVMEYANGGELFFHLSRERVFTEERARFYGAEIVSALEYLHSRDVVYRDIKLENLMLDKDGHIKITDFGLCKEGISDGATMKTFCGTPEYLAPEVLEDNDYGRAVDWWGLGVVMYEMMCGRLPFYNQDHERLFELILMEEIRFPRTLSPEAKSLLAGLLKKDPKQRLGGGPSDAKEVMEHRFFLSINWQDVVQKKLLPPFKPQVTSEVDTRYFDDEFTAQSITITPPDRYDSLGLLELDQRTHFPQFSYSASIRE
Chain of human Acid Phosphatase 1 (ACP1), ACP1 (gene 52) (P24666 whole entry, looked up): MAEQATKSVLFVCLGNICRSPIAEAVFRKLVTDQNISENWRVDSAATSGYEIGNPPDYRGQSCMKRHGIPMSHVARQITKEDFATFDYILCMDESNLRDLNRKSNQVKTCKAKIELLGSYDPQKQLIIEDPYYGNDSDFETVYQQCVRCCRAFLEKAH
Chain of human Caspase 10 (CASP10), CASP10 (gene 843) (Q92851 whole entry, looked up): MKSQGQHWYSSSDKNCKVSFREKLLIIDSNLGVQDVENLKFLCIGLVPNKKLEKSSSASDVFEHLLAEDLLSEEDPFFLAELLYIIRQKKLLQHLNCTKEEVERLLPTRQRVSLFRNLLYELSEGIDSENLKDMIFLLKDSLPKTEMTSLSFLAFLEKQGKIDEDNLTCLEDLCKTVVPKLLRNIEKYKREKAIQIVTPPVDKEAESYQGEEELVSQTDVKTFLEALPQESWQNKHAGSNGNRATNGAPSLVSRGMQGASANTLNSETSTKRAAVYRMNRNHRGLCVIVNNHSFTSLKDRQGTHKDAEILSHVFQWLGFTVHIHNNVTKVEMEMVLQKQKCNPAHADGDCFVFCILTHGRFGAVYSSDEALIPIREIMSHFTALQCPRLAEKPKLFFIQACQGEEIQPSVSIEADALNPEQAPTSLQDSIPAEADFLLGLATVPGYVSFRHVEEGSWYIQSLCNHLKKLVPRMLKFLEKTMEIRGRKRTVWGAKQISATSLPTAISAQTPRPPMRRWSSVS

Take `S=C1NCCN1`: the call in test [1], in test [2], in [3], in test [4], in [5] and in test [6] was inactive. The outcome in [7], in [8], in test [9] and in test [10] was inactive.
For the molecule `O=C(O)c1cc(Oc2ccc(C(F)(F)F)cc2Cl)ccc1[N+](=O)[O-]`, the result in test [11], in test [12], in test [9] and in test [13] was inactive.
Take `Cc1nn(-c2cc(NS(C)(=O)=O)c(Cl)cc2Cl)c(=O)n1C(F)F`: the molecule was called inactive in test [9].
As a reminder, the AC50 is the midpoint of the concentration-response curve, whichever way the signal moves. `CC(COc1ccc(Oc2ccccc2)cc1)Oc1ccccn1` (stereo not given): the AC50 in test [6] is 37.2 µM (active).
With `CSc1nc(NC(C)C)nc(NC(C)C)n1`, the molecule was classed as inactive in [1] and in test [12].
In the case of `CCCCOC(=O)[C@@H](C)Oc1ccc(Oc2ccc(C#N)cc2F)cc1`, the call in test [10] was inactive.
As for `CC(C)[C@H](C(=O)O[C@H](C#N)c1cccc(Oc2ccccc2)c1)c1ccc(Cl)cc1`, the result in test [1] and in [7] was inactive. In [6], the AC50 was 1.19 µM (active).
Regarding `C#CC(C)(C)NC(=O)c1cc(Cl)cc(Cl)c1`, in test [1], the molecule was classed as inactive.
Turning to `CCC(CC)Nc1c([N+](=O)[O-])cc(C)c(C)c1[N+](=O)[O-]`, the molecule was classed as inactive in test [6].
Turning to `O=c1ccc(=O)[nH][nH]1`, the outcome in test [2] was inactive.
In the case of `CCCCN(CC)c1c([N+](=O)[O-])cc(C(F)(F)F)cc1[N+](=O)[O-]`, in [14], the call was inactive.
For `CSc1nnc(C(C)(C)C)c(=O)n1N`, the molecule was classed as inactive in test [12].
As for `CCc1cccc(CC)c1N(COC)C(=O)CCl`, the call in test [11] was inactive.
Regarding `CCOP(=S)(Oc1cnc(C(C)(C)C)nc1)OC(C)C` (stereo not given), the molecule was called inactive in [13].
`CCOP(=O)(NC(C)C)Oc1ccc(SC)c(C)c1` (stereo not given): the molecule was classed as inactive in test [14].
Same read-out and setting: the result for `CCNc1nc(Cl)nc(NC(C)(C)C#N)n1` reads “inactive”.
`CON=C(C(=O)OC)c1ccccc1CON=C(C)c1cccc(C(F)(F)F)c1`: the outcome in test [6] was inactive.
With `CC(Oc1cccc(Cl)c1)C(=O)O` (stereo not given), the concentration at half-maximal activity (AC50) in [13] is 15 µM (active).
With `Nc1c(Cl)cc([N+](=O)[O-])cc1Cl`, the molecule was classed as inactive in test [5] and in test [12].
For `CCCOc1nn(C(=O)NS(=O)(=O)c2ccccc2C(=O)OC)c(=O)n1C`, the result in test [15] was inactive.
Take `CC(C)=CC1C(C(=O)OCN2C(=O)C3=C(CCCC3)C2=O)C1(C)C` (stereo not given): the AC50 in [16] is 18.1 µM (active); in [6], 25 µM (active); in test [9] it was 25 µM (active).
With `CN(C)[C@@H]1C(=O)C(C(N)=O)=C(O)[C@@]2(O)C(=O)C3=C(O)c4c(O)cccc4[C@@](C)(O)[C@H]3[C@H](O)[C@@H]12`, the AC50 was 2.4 µM (active) in test [17]; 11.6 µM (active) in test [1]; 10.8 µM (active) in test [2]; 23.1 µM (active) in test [3]; 5.15 µM (active) and 683 nM (active) in [4]; 12.6 µM (active) and 7.9 µM (active) in test [6]. Moreover, the AC50 in test [7] is 29.4 µM (active); in test [8], 11.9 µM (active); in test [9], 15.8 µM (active); in [13], 23.1 µM (active); in [15], 12.5 µM (active); in [10], 2.62 µM (active). Besides, the result in [9] was inactive.
With `Cc1ccn2nc(S(=O)(=O)Nc3c(F)cccc3F)nc2n1`, the molecule was classed as inactive in test [4].
Take `CCOP(=S)(OCC)SCCSCC`: in test [16], the outcome was inactive.
Regarding `COP(=O)(NC(C)=O)SC` (stereo not given), the result in test [16] was inactive.
